# Assay outcomes deposited in PubChem BioAssay by several laboratories.
# Hits are enriched below; roughly 5.2% of the tested compounds scored in any of these assays.
# esBAF inh – Bmi1 luciferase reporter increase in mESCs, primary screen, esBAF inhibitor project, mouse ES cells, Bmi1 luciferase knock-in, single point. 24 h; 100% = twice the neutral-well signal. reporter increase, % at 12.5 µM. 2% of 350,000 active; in the data active means activation above about 40%; inconclusive means no clear call, values can overlap the other calls;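 further: 0% = median of the plate's neutral control wells and 100% = double that signal; a rise in the Bmi1 reporter signal indicates esBAF inhibition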
# Vif imaging – HIV Vif self-association inhibitors, primary screen, imaging, HEK293T, single point. AID 602346, 2012. inhibition, % at 7.49 µM. 0.35% of 340,000 active. HEK293T cells, Vif self-association by quenched fluorescence, 24 h; in the data active means inhibition above about 50%, passing the limit was not always enough; inconclusive means no clear call, values can overlap the other calls; inactive means below about 31%
# SKN-1 inh – suppressors of acrylamide-induced Pgst-4::GFP reporter in worms, primary screen, SKN-1 inhibitor project, whole organism, uHTS, GFP/RFP fluorescence ratio, strain VP596; AID 624304, 2012; C. elegans VP596 Pgst-4::GFP/RFP ratio, 24 h; inhibition, % at 21.8 µM; 0.49% of 360,000 active;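 active means interference check ratio from 0.5 to 1.5 plus GFP to RFP signal ratio inhibition reaching or exceeding a fixed threshold, cut at about 30% in these data, passing the limit was not always enough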
# NR3A LBD binder – binders of NR3A ligand-binding domain, primary screen, biophysical, differential scanning fluorimetry, uHTS. 2.5% of 340,000 active. Tm shift relative to glycine control, % at 25 µM. NR3A LBD differential scanning fluorimetry, Tm shift; 0% = protein alone, 100% = glycine-bound protein;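 active means melting temperature shift of at least 10% of the positive control shift, at one fixed dose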
# NadD inh – inhibitors of S. aureus NadD, primary screen, biochemical, colorimetric, uHTS | AID 602399, 2012 | purified NadD enzyme, colorimetric absorbance read-out | 0.78% of 360,000 active | inhibition, % at 20 µM | Nicotinate-nucleotide adenylyltransferase NadD (Staphylococcus aureus N315); in the data active means inhibition above about 26%
# SMARCA2 act – SMARCA2 (BRM) function activators, primary screen, cell-based, luminescence, high throughput; MG213 cells, MMTV-luciferase reporter, dexamethasone, overnight; activation, % at 9.1 µM; 1% of 370,000 active; in the data active means activation above about 7.8%;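 further: 0% = vehicle wells and 100% = reference activator wells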
# The depositor's hits bear a star; ? = inconclusive; . = no result given.
SMILES,esBAF inh,Vif imaging,SKN-1 inh,NR3A LBD binder,NadD inh,SMARCA2 act
O=c1c2ccccc2nc(COc2ccccc2)n1/N=C/c1cc([N+](=O)[O-])ccc1O,.,-9.9,4.7,22.0*,5.3,0.1
C[C@H](CO)N1C[C@H](C)[C@H](CN(C)Cc2ccc(C(F)(F)F)cc2)OCCCC[C@H](C)Oc2ccc(NS(=O)(=O)c3ccccc3)cc2C1=O,-0.7,.,.,.,.,.
Cc1cc(NS(=O)(=O)c2ccc(NC(=O)Nc3ccc4c(c3)OCO4)cc2)no1,41.9*,.,-34.3,-3.4,-4.9,5.5
CC(=O)Nc1ccnc(-c2cccnc2)n1,-11.5,-1.6,2.1,-1.2,-0.8,-3.4
C[C@@H]1CN([C@@H](C)CO)S(=O)(=O)c2ccc(C3=CCCC3)cc2O[C@H]1CN(C)C(=O)C1CCOCC1,7.0,.,.,.,.,.
COc1ccc(CN(C(=S)Nc2ccccc2)C2CC(=O)N(c3ccc(Cl)cc3)C2=O)cc1 (stereo not given),-3.5,-3.3,15.7,24.5*,4.7,-0.2
C[C@@H]1CCCCO[C@@H](CN(C)S(=O)(=O)c2ccc(Cl)cc2)[C@@H](C)CN([C@@H](C)CO)C(=O)c2cc(NC(=O)Nc3ccc4c(c3)OCO4)ccc2O1,3.2,.,.,.,.,.
COc1cccc(-c2nnc(Nc3nc4c(F)cccc4s3)o2)c1,24.8,-0.3,5.7,-5.4,15.7,3.0
Cc1ccc2c(c1)Sc1c(ccc3ccccc13)N2,51.2*,3.9,-2.1,5.1,7.7,4.3
COc1ccc(S(=O)(=O)N2Cc3ccccc3CC2C(=O)Nc2ccc3c(c2)OCO3)cc1 (stereo not given),58.9*,-7.8,-1.0,0.1,13.4,1.9
CC(=O)Nc1ccc(C=NNc2ccc(S(=O)(=O)Nc3ccccc3C(=O)O)cc2[N+](=O)[O-])cc1,-8.4,2.6,18.3,22.5*,11.2,-3.8
C[C@H](CO)N1C[C@H](C)[C@@H](CN(C)S(=O)(=O)c2ccc(Cl)cc2)OCCCC[C@H](C)Oc2ccc(NS(=O)(=O)c3cn(C)cn3)cc2C1=O,6.0,.,.,.,.,.
C[C@@H]1CN([C@H](C)CO)C(=O)c2cc(NC(=O)CCCCCC(=O)Nc3ccccc3N)ccc2O[C@@H](C)CCCCO[C@@H]1CN(C)C(=O)C1CCCCC1,-1.1,.,.,.,.,.
C[C@H](CO)N1C[C@H](C)[C@H](CN(C)C(=O)Nc2ccc(F)cc2)Oc2c(NC(=O)NC3CCCCC3)cccc2C1=O,5.4,.,.,.,.,.
Cc1ccc(NC(=O)c2c(O)c3ccccc3n(C)c2=O)nc1,48.3*,3.2,1.1,1.9,-2.5,-4.6
COc1cccc(C(=O)Nc2ccc3c(c2)C(=O)N(C)C[C@@H](OC)[C@@H](C)CN[C@H](C)CO3)c1,2.6,.,.,.,.,.
NS(=O)(=O)c1ccc(N/N=C/c2ccc(C(=O)O)cc2)c([N+](=O)[O-])c1,.,2.4,-0.3,0.5,0.4,2.9
CCN(CC)CCC=C(c1cccs1)c1cccs1,-1.4,-16.7,10.6,-3.6,9.1,7.9*
Cc1ccc(Oc2nc(-c3ccccc3)ncc2S(C)(=O)=O)cc1,-11.2,3.4,-2.9,-0.4,2.1,4.8
O=C(Nc1nnc(C(F)(F)F)s1)C1COc2ccccc2O1 (stereo not given),17.5,.,16.6,-5.7,7.0,-2.3
C[C@H](CO)N1C[C@H](C)[C@@H](CN(C)C(=O)NC2CCCCC2)Oc2ccc(NC(=O)Nc3ccc(F)cc3)cc2C1=O,3.5,.,.,.,.,.
O=C(/C=C/Nc1ccc(Oc2ccccc2)cc1)c1ccco1,.,-0.9,81.9*,-0.4,5.9,2.8
Cc1[nH]c2ccccc2c1/C=N/NC(=O)c1cccc(S(=O)(=O)Nc2cccc(C(F)(F)F)c2)c1,.,.,-2.9,28.0*,20.3,-2.2
COc1cc2c(cc1OC)C(COc1ccc(F)cc1)NCC2 (stereo not given),0.5,-0.4,-5.5,270.6*,1.5,0.9
CCCN1C[C@H](C)[C@@H](OC)CN(C)C(=O)c2cc(NC(=O)c3cccc(F)c3)ccc2OC[C@@H]1C,10.2,.,.,.,.,.
SMILES,esBAF inh,Vif imaging,SKN-1 inh,NR3A LBD binder,NadD inh,SMARCA2 act
Cc1noc(C)c1NC(=O)Nc1ccc2c(c1)CC(=O)N([C@H](C)CO)C[C@@H](C)[C@@H](CN(C)S(=O)(=O)c1ccccc1)O2,-0.1,.,.,.,.,.
CCOc1ccc(C2=CC(=O)C[C@H](c3ccc(OC)cc3)C2)cc1,76.0*,-2.4,0.4,-1.4,-5.3,3.3
CO[C@H]1CN(C)C(=O)c2cc(NC(=O)C3CCCC3)ccc2OC[C@H](C)NC[C@@H]1C,-9.2,.,.,.,.,.
Cc1cc(C)nc(SCC(=O)N2CCc3ccccc32)n1,41.8*,-0.3,17.7,3.3,4.5,1.1
Cc1ccc([N+](=O)[O-])cc1S(=O)(=O)NCCc1c(C)[nH]c2c(C)cccc12,.,0.3,1.4,33.0*,-12.0,-5.4
CCCn1cnc2c(sc3nc4c(cc32)CSC(C)(C)C4)c1=O,69.7*,7.6,18.3,-3.1,3.3,-0.2
CC1C=NC(S(=O)(=O)N2CC[C@@H]3[C@H](CO)N(C)c4ccc(-c5ccc(F)cc5)cc4[C@@H]32)=N1 (stereo not given in full),3.0,.,.,.,.,.
CCNC(=O)Nc1ccc2c(c1)C(=O)N(C)[C@H]1CC[C@H](CC(=O)Nc3ccccc3)O[C@@H]1CO2,-1.4,.,.,.,.,.
CCC(C)C(=O)N1CCCC(c2nc(-c3cccs3)no2)C1 (stereo not given),52.7*,-6.1,-2.8,0.4,1.7,6.5
C[C@H](CO)N1C[C@H](C)[C@@H](CN(C)Cc2ccc3c(c2)OCO3)Oc2ccc(NC(=O)CCN3CCOCC3)cc2C1=O,-1.4,.,.,.,.,.
CCn1c(=NC(=O)C2COc3ccccc3O2)sc2c(OC)ccc(OC)c21 (stereo not given),18.4,70.8*,-12.8,2.9,2.3,-1.5
Cc1ccc2nc(Cc3ccc(N)cc3)[nH]c2c1,43.9*,-1.9,-3.3,1.9,-5.1,-0.3
O=C(NNc1nc2ccccc2s1)Nc1ccc(F)cc1,?,-3.8,7.2,-12.8,2.7,0.0
O=C(Nc1cccc2cccnc12)c1ccc2c(c1)OCCO2,47.8*,-16.3,10.5,-4.0,-0.4,2.9
Cc1c(C)n(Cc2ccc(F)cc2)c2ccc(C(=O)N3CCN(c4ccccn4)CC3)cc12,6.3,-4.4,58.7*,-0.8,11.3,-2.4
O=S1(=O)N=C(N2CCN(c3ccc(F)cc3)CC2)c2ccccc21,45.7*,3.9,10.3,0.1,8.6,-1.9
COCC(=O)Nc1ccc2c(c1)[C@H]1C[C@@H](CC(=O)NCCc3ccccc3)O[C@@H](CO)[C@H]1O2,5.3,.,.,.,.,.
C[C@@H](NC(=O)C[C@@H]1CC[C@@H](NS(=O)(=O)c2cccc(F)c2)[C@@H](CO)O1)c1ccccc1,-0.3,.,.,.,.,.
Cc1cccc(C)c1OCc1cc(C(=O)N2CCN(C3CCCC3)CC2)no1,29.3,-11.9,49.7*,3.5,-7.2,3.6
CO[C@H]1CN(C)C(=O)c2ccc(NC(=O)Nc3cccc(Cl)c3)cc2OC[C@H](C)NC[C@H]1C,7.8,.,.,.,.,.
Cc1ccc(C)c(NC(=S)Nc2cccc3cnccc23)c1,.,1.5,4.6,-2.7,5.0,-2.1
